FMDV inh: blocks foot and mouth disease virus. FMDV antiviral cell-based qHTS. Potency, µM (top dose mostly 57.9 µM), for the others: at the highest dose activity change, negative = inhibition, most hits filed as inhibitors. 1.2% of 410,000 active. AID 1159524; calls by dose curve; tested in HEK293T cells; further: read-out not given here; potency means the concentration at half of the fitted maximal effect; on the % scale 0 is the no-effect control and ±100 the full control effect; nearly all actives have a fitted effect of over 45% in size
MARV entry inh: Marburg virus entry inhibition; Marburg virus pseudotyped entry inhibition, cell reporter; Potency, µM (doses to about 37.8 µM), inactives show at the highest dose activity change, negative = inhibition, actives largely listed as inhibitors; 1.8% of 300,000 active; AID 540276; calls by dose curve; tested in HEK293 cells; further: potency means the concentration at half of the fitted maximal effect; on the % scale 0 is the no-effect control and ±100 the full control effect
HCMV inh: inhibitors of human cytomegalovirus; HFF cells, HCMV-luciferase reporter, 72 h; hits give low values; activity change, negative = inhibition, % at 57.5 µM; 4.5% of 410,000 active; AID 1259415; in the data active means activity change below about -60%; inconclusive means no clear call, values can overlap the other calls; inactive means above about -39%; further: on the % scale 0 is the no-effect control and ±100 the full control effect
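Compounds were evaluated in HFFs infected with an HCMV luciferase reporter virus (MOI 1 PFU/cell). Luciferase in lysates collected 72 h post infection served as the replication measure.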
Lassa entry inh: blocks Lassa virus binding to or entry into cells; Potency, µM (top dose mostly 37.9 µM), for the others: at the top dose activity change, negative = inhibition, most hits filed as inhibitors; 1.2% of 300,000 active; AID 540256; Lassa virus pseudotype entry inhibition, cell reporter; calls by dose curve; tested in HEK293 cells; further: potency means the concentration at half of the fitted maximal effect; on the % scale 0 is the no-effect control and ±100 the full control effect; nearly all actives have a fitted effect of over 50% in size
HCV inh: inhibitors of hepatitis C virus infection | 3.4% of 340,000 active | Potency, µM (doses to about 41.8 µM), without a hit: at the highest dose activity change, negative = inhibition, most hits filed as inhibitors | AID 651820 | Huh7.5.1 HCVcc-Cre infection, luciferase reporter, 44 h; active means well fitted inhibition curve with a large enough effect; inconclusive means small, poorly fitted or top-dose-only effect, or another doubt; inactive means no such curve, though single readings can be large or run the other way; further: potency means the concentration at half of the fitted maximal effect; on the % scale 0 is the no-effect control and ±100 the full control effect
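After 44 h co-culture of compound, cells and HCVcc-Cre (~0.5 moi), substrate is added for 15 min at room temperature and luciferase measured over 15 sec. Cells were seeded at 1,000/well and pre-cultured 4 h.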
SARS PLP yeast: inhibitors of SARS-CoV papain-like protease in yeast | S. cerevisiae expressing SARS-CoV PLpro, growth rescue | Potency, µM (series often up to 32.9 µM), inactives show at the highest dose activity, positive = growth rescue, usual class: activators | 0.19% of 330,000 active | AID 485353; calls by dose curve; further: potency means the concentration at half of the fitted maximal effect; 0% is about no effect; nearly all actives have a fitted effect of over 55% in size
Starred values were filed as active, the others as inactive; ? = inconclusive; · = no result given; + = active, no number; ! = not active in a repeat; [ ] = remark or other dose. Hits are enriched below; roughly 8% of the tested compounds scored in any of these assays.

SMILES	FMDV inh	MARV entry inh	HCMV inh	Lassa entry inh	HCV inh	SARS PLP yeast
O=C(c1ccco1)N1CCN(C(=S)Nc2ccc(Br)cc2Cl)CC1	13%	-21%	-36	?	?	0%
NC(=O)C1CCN(C(=O)C2(NC(=O)Nc3cccc(F)c3)CCCCC2)CC1	3%	-13%[46.1 µM]	3	?	11%	-1%
CC(=O)Nc1ccc(NC(=O)COC(=O)c2ccc(S(=O)(=O)N(C)c3ccccc3)cc2)cc1	-8%	·	-100*	·	13%	·
CCN(CC)CCOc1ccc(/C(=C(/Cl)c2ccccc2)c2ccccc2)cc1	?	·	-71*!	·	7.9µM*	-8%
Cc1ccc(SCc2ccc(C(=O)NCc3ccncc3)cc2)cc1	·	?	-78*	-10%	-24%	-6%
CCOC(=O)C1=CN(Cc2cccc(F)c2)S(=O)(=O)N(CC)C1c1ccc2ccccc2c1 (stereo unspecified)	-16%	·	-1	·	-27%	-2%
CCOC(=O)C1CCCN(C(=O)c2c(C)nn(-c3ccc(F)cc3)c2-n2cccc2)C1 (stereo unspecified)	-23%	·	10	-2%[46.1 µM]	·	·
CC1(C)CC(=O)C=C(N2CCNCC2)C1	21%	3%	-26	11%	-2%	1%
CCCOc1ccc(C(=O)NNC(=S)NC(=O)c2cccs2)cc1	0%	11µM*	?	?	?	-38%
CCCS(=O)(=O)NCc1c(C)ncc2c1CCN(C(=O)/C=C/c1ccc(F)cc1F)C2	3%	·	·	·	·	·
Cc1cccc2nc3ccccc3cc12	46%	1%	-24	11%	-25%	·
O=C(N/N=C/c1cccnc1)c1ccc(O)cc1	3%	-2%[46.1 µM]	5	?	-1%	1%
CC1CCCC(NC(=O)CCN2C(=O)COc3ccccc32)C1C (stereo unspecified)	-10%	·	42	·	·	·
COc1cc(C=C2C(=O)C=CC2=O)ccc1O	?	·	-88*	·	·	·
CCc1ccccc1NC(=O)CN1CCN(C(=O)CNC(=O)c2ccc(-c3ccccc3)cc2)CC1	?	·	-35	·	11µM*	-13%
O=C(O)c1cc(N/N=C/c2c(O)ccc3ccccc23)ccc1Cl	-21%	17%[46.1 µM]	207	?	10%	0%
O=C(Nc1ncccc1O)c1cccc(S(=O)(=O)N2CCN(c3ccc(F)cc3)CC2)c1	-20%	-1%	-5	-2%	-10%	-7%
COc1ccc2c(C)c(CC(=O)NCc3ccccc3Cl)c(=O)oc2c1OC	3%	?	-7	-2%[46.1 µM]	·	·
O=C(C1CC1)N1CCc2cc(Br)cc(S(=O)(=O)NC3CCCCC3)c21	24%	?	-15	?	7.1µM*	-27%
Cc1ccc(CN2C3=NCCCN3c3ccccc32)cc1	-16%	?	-2	-1%	?	11%
CC1(C)CN(c2ccccc2)C(=O)[C@@H]1CC(=O)Nc1ccccc1	·	·	·	7%[46.1 µM]	·	·
Cc1cccc(NC(=O)C2CCCN2C(=O)NC2CCCCC2)c1 (stereo unspecified)	9%	·	-16	·	7%	1%
CCOC(=O)C1CCN(c2cc3c(cc2NC(=O)c2ccccc2Cl)n(C)c(=O)n3C)CC1	-29%	?	10	2.5µM*	?	3%
Cn1c(=O)oc2cc(S(=O)(=O)NCCN3CCc4ccccc4C3)ccc21	5.6µM*	·	0	·	4%	?
CC(C)(C(=O)NCc1ccco1)n1cc(NC(=O)c2cncc(Br)c2)cn1	·	·	5	·	·	·
O=C(CCCN1C(=O)/C(=C/c2ccccc2Cl)SC1=S)N1CCCC1	?	·	-109*	·	?	-25%
Cc1ccccc1C(=O)Nc1ccc2c(c1)CCCN2C(=O)c1cccs1	-30%	·	+	0.89µM*	?	-6%
c1ccc(Nc2ccc(NCCc3c[nH]c4ccccc34)cc2)cc1	·	·	25	·	·	·

Bioassay records: PubChem, National Center for Advancing Translational Sciences (NCATS)
